Compounds with a hit are over-represented: about 1.7% of the library has one in this group of screens.
LANA-H2A inh = blockers of LANA interaction with H2A/H2B – biochemical, FP readout, HTS, primary screen; Protein LANA1 (Human herpesvirus 8 type P (isolate GK18)), Q9QR71; cell-free LANA-H2A/H2B peptide, fluorescence polarization; inhibition, % (test concentration not listed); 320,000 tested, 0.6% active; in the data active = inhibition mostly above about 10%, no sharp cut-off; inactive = mostly below about 6.7%
HDAC3 inh = HDAC3 deacetylase inhibitors, primary screen, biochemical, fluorescence, cell-free homogeneous; Histone deacetylase 3 (Homo sapiens), O15379; recombinant HDAC3, fluorogenic peptide/trypsin coupled; 320,000 tested, 0.15% active; inhibition, % at 8.3 µM; AID 2718, 2010; in the data active = inhibition above about 26%, passing the limit was not always enough
Target sequence (O15379 whole entry, looked up): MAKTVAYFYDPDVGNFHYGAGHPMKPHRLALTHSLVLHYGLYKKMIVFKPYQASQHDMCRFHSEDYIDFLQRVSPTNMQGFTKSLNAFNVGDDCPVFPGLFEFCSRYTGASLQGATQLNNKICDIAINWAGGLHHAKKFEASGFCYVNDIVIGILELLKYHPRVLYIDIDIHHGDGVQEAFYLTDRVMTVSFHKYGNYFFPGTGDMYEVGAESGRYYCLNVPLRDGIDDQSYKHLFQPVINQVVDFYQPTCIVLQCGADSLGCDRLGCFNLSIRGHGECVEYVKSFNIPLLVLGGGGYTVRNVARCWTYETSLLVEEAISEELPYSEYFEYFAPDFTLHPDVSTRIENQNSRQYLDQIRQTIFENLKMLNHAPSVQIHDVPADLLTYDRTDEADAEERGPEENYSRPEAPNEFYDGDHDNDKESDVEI
m5-HT2A agonist = mouse Htr2a agonists via beta-arrestin recruitment, primary screen, cell-based, luminescence; 5-hydroxytryptamine receptor 2A (Mus musculus), P35363; CHO-K1 mHTR2A beta-arrestin complementation; percent of 30 µM serotonin response; activation, % at 7.6 µM; 360,000 tested, 0.66% active; AID 624169, 2012;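 active = activation above a run cutoff, the mean activation of all tested compounds plus 3 SD, cut at about 14% in these data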;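 also: 0% = plate median of compound wells and 100% = 30 µM serotonin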
Fh CTSL1 inh = Fasciola hepatica cathepsin L1 inhibitors, primary screen, counter-screen for PFM18AAP inhibitor project, biochemical, QFRET, fluorogenic peptide substrate. 300,000 tested, 0.49% active. inhibition, % at 5.96 µM. recombinant F. hepatica cathepsin L1, Z-Leu-Arg-MCA fluorescence;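 active = inhibition above the mean of all tested compounds plus 3 SD, set per screening campaign, cut at about 17% in these data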;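 also: 0% = plate median of test compound wells and 100% = 1 µM Z-Phe-Ala-diazomethylketone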
OPRM1 ag = OPRM1 agonists via beta-arrestin recruitment, confirmation, counter-screen for mouse HTR2A agonist project, cell-based, luminescence, single concentration | shares compounds with m5-HT2A agonist | U2OS OPRM1 beta-arrestin PathHunter; DMSO 0%, DAMGO 9.3 µM 100% | activation, % at 9.3 µM | 2,300 tested, 5.3% active;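 active = mean activation above the mean of DMSO-only wells plus 3 SD, cut at about 0.5% in these data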
m5-HT2A ag conf = mouse HTR2A agonists, beta-arrestin recruitment, confirmation, cell-based, luminescence, CHO-K1 PathHunter, triplicate. shares compounds with m5-HT2A agonist. 2,300 tested, 19% active. DMSO 0%, 30 µM serotonin 100%. activation, % at 7.6 µM;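 active = mean activation across triplicates above the hit threshold derived in the original primary screen, cut at about 15% in these data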
Numbers without * were called inactive; i = inactive; nt = no result shown.

SMILES	LANA-H2A inh	HDAC3 inh	m5-HT2A agonist	Fh CTSL1 inh	OPRM1 ag	m5-HT2A ag conf
Nc1ccc2nc3c(=O)n(CCc4ccccc4)c(=O)[nH]c3nc2c1	6.3	-3.9	7.1	0.1	nt	nt
CC(=NC1CC1)c1c(-c2ccccc2)[nH]n(-c2nc3ccccc3s2)c1=O	-0.5	0.7	14.7*	0.1	-0.7	10.6
CCOC(=O)NC(=O)COC(=O)CNC(=O)c1cccc(OC)c1	-1.5	-13.7	20.3*	-9.9	-0.7	-3.1
COc1ccc(NC(=O)c2ccco2)cc1NC(=O)c1ccc(C)cc1	3.1	5.9	-8.3	-1.7	nt	nt
CCCCNC(=O)C1(C)CCCCN1C(=O)c1ccc2c(c1)CCO2 (configuration not stated)	nt	nt	17.6*	nt	-0.3	0.5
CN(C)C(=O)CCc1ccc2c3c([nH]c2c1)[C@]1(C)[C@@H](C(=O)N2CCOCC2)C[C@H](CC(=O)NCc2cccc(C(F)(F)F)c2)C(=O)N1CC3	nt	nt	15.1*	nt	-0.7	-4.6
COc1ccccc1NC(=O)CN1C(=O)COc2ccc(S(=O)(=O)N3CCCCCC3)cc21	3.8	-6.2	2.1	-0.9	nt	nt
CC(C)[C@H]1COCCS(=O)(=O)N1Cc1ccccc1-c1ccc(F)cc1	nt	nt	-2.1	nt	nt	nt
O=C(c1ccccc1)N1CCN(Cc2ccc3c(c2)OCO3)CC1	2.8	-1.8	-7.8	-0.7	nt	nt
CC(Cc1ccccc1)C(=O)Nc1ccc(Br)cc1 (configuration not stated)	-7.2	3.1	-6.3	5.3	nt	nt
CC(C)(C)NC(=O)C(c1cc2ccccc2o1)n1c(=O)c(-c2cc3ccccc3[nH]2)nc2ccccc21 (configuration not stated)	nt	nt	31.5*	nt	0.1	1.6
Cc1ccccc1-n1c(SCC(=O)NCC2CCCO2)nnc1-c1ccncc1 (configuration not stated)	-0.9	1.0	-1.9	nt	nt	nt
O=C(CCCOc1cccc(Br)c1)NCCOc1ccccc1	2.5	8.7	-3.2	-1.8	nt	nt
Cc1cc(C)nc(SCC(=O)c2ccc(F)c(C)c2)n1	-1.4	-9.5	36.4*	0.0	-0.6	-0.7
CC(NC(=O)c1ccccc1)c1nnc(SCC(=O)NC2CCCC2)n1C (configuration not stated)	-7.5	-1.3	0.0	-1.4	nt	nt
